# “And” between values parts separate entries of the source, which are not always exact repeats. Equal values may be shown once. About 390 (8.9%) of roughly 4,400 compounds showed an effect of 50% or more. For the sample, strong results were picked, then their nearest neighbours and some compounds at random.
# Tested on: Trypanosoma brucei
# Assay: DNDI: Inhibition of Human African Trypanosomiasis, SBRI 427, in vitro at 2 ug.mL-1
# Format: functional
row,SMILES,% inhibition
1,CCOc1ccc(-c2nc(Cn3nc(N)cc3-c3ccccc3)co2)cc1,-17%
2,Cc1ccc(/C(=N/O)NCC(C)C)c(Oc2ccc3ccccc3c2)n1,13%
3,COc1cc(CNCc2coc(-c3cccs3)n2)cc(OC)c1,-7%
4,Cc1cc(Oc2ccc(/C(=N/O)NC3CCCCC3)cn2)cc(C(C)C)c1,17%
5,CC1CCCCN1Cc1coc(-c2ccco2)n1 (stereo not given),1%
6,COc1ccc(CN/C(=N\O)c2cccnc2Oc2ccc3c(c2)CCCC3)cc1,8%
7,CN(CCc1ccccc1)Cc1coc(-c2ccc(Cl)cc2Cl)n1,11%
8,CC1CC(C)CN(Cc2coc(-c3cccc4ccccc34)n2)C1 (stereo not given),28%
9,COc1ccc(Oc2nc(C)ccc2/C(=N/O)NCc2ccc(C)o2)cc1,16%
10,CCOc1ccc(Oc2nc(C)ccc2/C(=N/O)N2CC(C)CC(C)C2)cc1 (stereo not given),8%
11,CC(C)c1ccc(N/C(=N\O)c2ccc(Oc3ccc(-n4ccnc4)cc3)nc2)cc1,11%
12,CC(C)COc1ncccc1/C(=N/O)NC1CCCCC1,82%
13,CCCN(CCC)Cc1coc(-c2ccccc2Cl)n1,16%
14,Cc1cn(Cc2coc(-c3ccc(C(F)(F)F)cc3)n2)c(C)n1,2%
15,CCOc1ccccc1-c1nc(CN(CC)C2CCN(Cc3ccccc3)C2)co1 (stereo not given),-5%
16,Cc1cc(C)cc(Oc2ccc(/C(=N/O)NC3CCCC3)cn2)c1,98%
17,Brc1ccccc1-c1nc(CNCCN2CCOCC2)co1,9%
18,CC1CC(C)CN(/C(=N\O)c2ccnc(Oc3ccc(F)c(F)c3)c2)C1 (stereo not given),5%
19,COCC(C)N/C(=N\O)c1ccc(C)nc1OCc1ccccc1C (stereo not given),8%
20,Clc1ccccc1-c1nc(CN2CC=CCC2)co1,14%
21,COc1ccc(-c2nc(CN3C(C)C=CC3C)co2)cc1 (stereo not given),1%
22,COc1cccc(CN/C(=N\O)c2cccnc2Oc2ccc(Cl)cc2)c1,98%
23,COc1cccc(-c2nc(CNC34C[C@H]5C[C@@H](C3)C[C@@H](C4)C5)co2)c1,85%
24,Cc1ccc(Oc2cc(/C(=N/O)NC3CCCC3)ccn2)c2c1CCC2,11%
25,Cc1ccc(/C(=N/O)NCc2ccccn2)c(Oc2cc(Cl)ccc2Cl)n1,30%

row,SMILES,% inhibition
1,Cc1ccc(/C(=N/O)N(C)C2CCCCC2)c(Oc2cccc(F)c2)n1,10%
2,CC(C)c1nccn1Cc1coc(-c2ccc(OC(F)(F)F)cc2)n1,56%
3,Fc1ccc(-c2nc(CNC3CCCCC3)co2)cc1,8%
4,O/N=C(\NC1CCCCC1)c1ccc(Oc2ccc(Cl)cc2)nc1,93%
5,Fc1ccc(N2CCN(Cc3coc(-c4ccccc4Br)n3)CC2)cc1,-6%
6,Cc1cn(/C(=N\O)c2ccc(Oc3ccc(Cl)cc3)nc2)cn1,5%
7,CCc1ccc(Oc2ncccc2/C(=N/O)NCc2ccncc2)cc1,5%
8,CN(Cc1coc(-c2ccc(Cl)cc2Cl)n1)Cc1ccco1,11%
9,COc1ccc(Oc2cc(/C(=N/O)NCc3cc(F)cc(F)c3)ccn2)cc1,5%
10,CC(NCc1coc(-c2ccccc2Cl)n1)c1ccccc1 (stereo not given),9%
11,Cc1cc(Oc2ccc(/C(=N/O)N3CCN(c4ccc(F)cc4)CC3)cn2)cc(C(C)C)c1,3%
12,O/N=C(\NCc1cc(F)ccc1F)c1cccnc1Oc1ccc(Cl)cc1,12%
13,COc1cccc(Oc2ccc(/C(=N/O)N3CCSC3)cn2)c1,6%
14,Oc1ccc(-c2nc(CNC3C[C@H]4CC[C@@H]3C4)co2)cc1 (stereo not given in full),11%
15,CC1CCCN1/C(=N\O)c1ccc(Oc2ccc3oc4ccccc4c3c2)nc1 (stereo not given),-6%
16,CCN(CC)c1cccc(Oc2ncccc2/C(=N/O)N2CCCC2)c1,-7%
17,COCCN(CCOC)Cc1coc(-c2cccc(C)c2)n1,13%
18,CC(C)(C)CN/C(=N\O)c1ccnc(Oc2cc(Cl)ccc2Cl)c1,56%
19,CCOc1ccccc1CN/C(=N\O)c1cccnc1Oc1ccc(Cl)cc1,87%
20,COCCN/C(=N\O)c1ccnc(Oc2ccc(C)cc2C)c1,6%
21,O/N=C(/c1ccc(Oc2cc(Cl)ccc2Cl)nc1)N1CCC2CCCCC2C1 (stereo not given),-2%
22,CCN(/C(=N\O)c1ccnc(Oc2ccc(F)c(Cl)c2)c1)C(C)C,14%
23,O/N=C(\NCC1CCCCC1)c1cccnc1OCC(F)(F)F,0%
24,CCOc1ccc(-c2nc(CNC(CC)c3ccccc3)co2)cc1 (stereo not given),1% and -14%
25,COc1cc(C)ccc1Oc1nc(C)ccc1/C(=N/O)NCC1CC1,100%

row,SMILES,% inhibition
1,COc1cc(-c2nc(CN3CCC(Cc4ccccc4)CC3)co2)cc(OC)c1OC,6%
2,Cc1cc(C)cc(Oc2ccc(/C(=N/O)NCC3CCCCC3)cn2)c1,21%
3,O/N=C(\NC1CCC1)c1ccnc(Oc2cc(Cl)ccc2Cl)c1,95%
4,O/N=C(\NCC1CCCCC1)c1cccnc1Oc1ccc(Cl)cc1,98%
5,Cc1cc(C)cc(CN/C(=N\O)c2cccnc2Oc2cccc(C)c2C)c1,-13%
6,CC1CCC(C)N1/C(=N\O)c1ccc(Oc2ccc3ccccc3c2)nc1 (stereo not given),99%
7,Oc1ccc(-c2nc(CNC3CCN(Cc4ccccc4)C3)co2)cc1 (stereo not given),33%
8,COc1ccc(CN/C(=N\O)c2ccc(Oc3cccc(F)c3)nc2)cc1,-3%
9,c1coc(-c2nc(CNC3CCCCC3)co2)c1,6%
10,Cc1ccc(-c2nc(Cn3cc(C)nc3C)co2)cc1,18%
11,COc1ccc(CN/C(=N\O)c2ccc(C)nc2Oc2ccc(C)cc2OC)cc1,24%
12,CC(C)COc1ncccc1/C(=N/O)NC1CCC(C)CC1 (stereo not given),83%
13,Cc1ccc([C@@H](C)NCc2coc(-c3ccc(OC(F)(F)F)cc3)n2)cc1,-17%
14,C=CCc1ccc(Oc2nc(C)ccc2/C(=N/O)NCc2ccco2)c(OC)c1,63%
15,CCN(Cc1coc(-c2ccc(C(F)(F)F)cc2)n1)c1ccccc1,4%
16,CCOc1ccc(-c2nc(Cn3nc(N)cc3C)co2)cc1,99%
17,O/N=C(\NCC1CC1)c1cccnc1OCc1ccccc1,99%
18,COc1ccc(CNCc2coc(-c3cccc4ccccc34)n2)c(OC)c1,57%
19,CC1CCCCC1NCc1coc(-c2ccccc2Br)n1 (stereo not given),11%
20,CSc1ccc(Oc2nc(C)ccc2/C(=N/O)N2C(C)C=CC2C)cc1 (stereo not given),-5%
21,NCCc1cn(Cc2coc(-c3ccccc3Br)n2)cn1,-5%
22,CCN(CC)CCN(CC)Cc1coc(-c2ccccc2C)n1,5%
23,CCCN/C(=N\O)c1ccc(C)nc1Oc1ccc(C)cc1OC,22%
24,COc1cc(C)ccc1Oc1nc(C)ccc1/C(=N/O)NC1CCCC1,-8%
25,Cc1cccc(-c2nc(CN(C)CC#N)co2)c1,4%

# Reference: ChEMBL document CHEMBL1857833, “Screening and optimization of specific chemical series against human African Trypanosomiasis (HAT)”
